The record followed here is PubChem BioAssay (NCI).

Several values for one entry are separate records, joined by “and”; a condition that tells them apart may be missing. Equal entries are not always repeated. About 79,000 compounds went through this panel and 15% of them were active in at least one assay; those are over-represented in the sample as a whole. A structure can be active in one record and inactive in another. Activity calls are given as the source filed them. Cut-off read from the data, not from the text of the source: active = growth inhibition above about 70%; inactive = the rest.

The nature of test [1]: NCI Yeast Anticancer Drug Screen. Data for the rad50 strain (AID 155).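 Note: 0% = growth of vehicle-only cultures of the same strain.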 To be noted: S. cerevisiae rad50 strain growth inhibition, stronger effect = higher value. The gist of the method:
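DNA repair mutant yeast, compound exposure, growth read-out; inhibition is taken relative to vehicle.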

Test [2] can be described thus: NCI Yeast Anticancer Drug Screen. Data for the mec2-1 strain (AID 157). To be noted: S. cerevisiae mec2-1 strain, stronger effect = higher value. The gist of the method:
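mec2-1 yeast strain, carrying an alteration in DNA damage repair or cell cycle control, was exposed to compounds; growth inhibition was measured relative to vehicle-treated controls.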

Test [3] in a line: NCI Yeast Anticancer Drug Screen. Data for the sgs1 mgt1 strain (AID 161).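 Note: 0% = growth of cultures given vehicle only.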 Particulars: S. cerevisiae sgs1 mgt1 strain, stronger effect = higher value. The gist of the method:
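Growth of a repair-deficient yeast mutant was monitored after compound treatment and expressed as inhibition relative to vehicle-treated cultures.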

Test [4] can be described thus: NCI Yeast Anticancer Drug Screen. Data for the cln2 rad14 strain (AID 165).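 Note: 0% = growth equal to vehicle treated cultures.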 Particulars: S. cerevisiae cln2 rad14 strain, stronger effect = higher value. In a few lines:
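Yeast carrying cln2 and rad14 alterations (cell cycle control and DNA damage repair) were exposed to compounds. Growth inhibition was measured against vehicle-treated controls.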

The nature of test [5]: NCI Yeast Anticancer Drug Screen. Data for the bub3 strain (AID 167). To be noted: S. cerevisiae bub3 mutant strain, stronger effect = higher value. The gist of the method:
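In this screen, a yeast mutant lacking normal mitotic checkpoint function is challenged with compound. Relative growth versus vehicle gives the inhibition value.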

Test [6] is described as follows: NCI Yeast Anticancer Drug Screen. Data for the mlh1 rad18 strain (AID 175). Particulars: S. cerevisiae mlh1 rad18 strain growth inhibition, stronger effect = higher value. In a few lines: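 Growth inhibition of the yeast strain was measured after compound exposure and expressed relative to vehicle-treated controls. The strain carries defined defects in DNA damage repair.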

Where [7] appears, read: at 5.0 µM (retest, dose inferred, filed as 0.5).
The mark [8] stands for this setting: at 50.0 µM (retest, dose inferred, filed as 5.0).

As for `COc1ccc(CNCCc2ccc(O)c(OC)c2)cc1O`, the growth inhibition in test [1] (setting [7]) is 1% (inactive); in test [1] (setting [8]) it was 0% (inactive); in test [1] (at 50.0 µM) it was 31.4% (inactive); in test [2] (setting [7]), 1% (inactive); in test [2] (setting [8]), 3% (inactive); in test [2] (at 50.0 µM), -2.8% (inactive). Moreover, the growth inhibition in test [3] (setting [7]) was 4% (inactive); in test [3] (setting [8]) it was 7% (inactive); in test [3] (at 50.0 µM) it was -0.55% (inactive); in test [4] (setting [7]), -5% (inactive); in test [4] (setting [8]), 5% (inactive); in test [4] (at 50.0 µM), -6.35% (inactive). Besides, the growth inhibition in test [5] (setting [7]) is -3% (inactive); in test [5] (setting [8]), -3% (inactive); in test [5] (at 50.0 µM), 8.7% (inactive); in test [6] (setting [7]) it was -1% (inactive); in test [6] (setting [8]), 8% (inactive); in test [6] (at 50.0 µM), -4.45% (inactive).
On to `CC(C)c1cccc(C(C)C)c1NC(=O)C(=O)CC(=O)CC(c1ccccc1)c1c(O)c2ccccc2oc1=O` (centres undefined), for which the growth inhibition in test [1] (setting [7]) was 8% (inactive); in test [1] (setting [8]), 8% (inactive); in test [1] (at 50.0 µM), 59.4% (inactive); in test [2] (setting [7]), -12% (inactive); in test [2] (setting [8]), -12% (inactive); in test [2] (at 50.0 µM), 43% (inactive). In addition, the growth inhibition is 11% (inactive) in test [3] (setting [7]); 11% (inactive) in test [3] (setting [8]); 71% (active) in test [3] (at 50.0 µM); -2% (inactive) in test [4] (setting [7]); -2% (inactive) in test [4] (setting [8]); 55.2% (inactive) in test [4] (at 50.0 µM). Further, the growth inhibition in test [5] (setting [7]) was -1% (inactive); in test [5] (setting [8]), -1% (inactive); in test [5] (at 50.0 µM), 70.7% (active); in test [6] (setting [7]) it was 7% (inactive); in test [6] (setting [8]) it was 7% (inactive); in test [6] (at 50.0 µM), 58.6% (inactive).
Consider `O=C(O)C(O)(c1ccccc1)C1(O)CCCCC1` (centres undefined), for which the growth inhibition in test [1] (setting [7]) was -147% (inactive); in test [1] (setting [8]), -173% (inactive); in test [1] (at 50.0 µM), 1.7% (inactive); in test [2] (setting [7]), -47% (inactive); in test [2] (setting [8]), -54% (inactive); in test [2] (at 50.0 µM), 7.95% (inactive). Also, the growth inhibition in test [3] (setting [7]) is -53% (inactive); in test [3] (setting [8]), -64% (inactive); in test [3] (at 50.0 µM) it was 17.2% (inactive); in test [4] (setting [7]), -54% (inactive); in test [4] (setting [8]) it was -61% (inactive); in test [4] (at 50.0 µM), 3.15% (inactive). Further, the growth inhibition in test [5] (setting [7]) is -64% (inactive); in test [5] (setting [8]), -83% (inactive); in test [5] (at 50.0 µM), -3.65% (inactive); in test [6] (setting [7]), -114% (inactive); in test [6] (setting [8]), -127% (inactive); in test [6] (at 50.0 µM) it was 50.3% (inactive).
`CCc1ccc([O-])c(C=NCCCN(C)CCCN=Cc2cc(C)ccc2[O-])c1.[Co+3].[N-]=[N+]=[N-]`: the growth inhibition in test [1] (setting [7]) is -10% (inactive); in test [1] (setting [8]), 7% (inactive); in test [1] (at 50.0 µM), 22.1% (inactive); in test [2] (setting [7]), -8% (inactive); in test [2] (setting [8]), 15% (inactive); in test [2] (at 50.0 µM), -12.9% (inactive). Further, the growth inhibition in test [3] (setting [7]) was -4% (inactive); in test [3] (setting [8]), 6% (inactive); in test [3] (at 50.0 µM), 50.5% (inactive); in test [4] (setting [7]), -20% (inactive); in test [4] (setting [8]), 0% (inactive); in test [4] (at 50.0 µM) it was -34.5% (inactive). The growth inhibition is 1% (inactive) in test [5] (setting [7]); 8% (inactive) in test [5] (setting [8]); -11.2% (inactive) in test [5] (at 50.0 µM); -4% (inactive) in test [6] (setting [7]); -7% (inactive) in test [6] (setting [8]); 0.85% (inactive) in test [6] (at 50.0 µM).
In the case of `O=C(CCl)Nc1cccc(Cl)c1`, the growth inhibition was 3% (inactive) in test [1] (setting [7]); 80% (active) in test [1] (setting [8]); 92.4% (active) in test [1] (at 50.0 µM); 2% (inactive) in test [2] (setting [7]); 50% (inactive) in test [2] (setting [8]); 89.5% (active) in test [2] (at 50.0 µM). Also, the growth inhibition in test [3] (setting [7]) was 1% (inactive); in test [3] (setting [8]), 68% (inactive); in test [3] (at 50.0 µM) it was 87.5% (active); in test [4] (setting [7]), 2% (inactive); in test [4] (setting [8]), 33% (inactive); in test [4] (at 50.0 µM), 67.8% (inactive). The growth inhibition in test [5] (setting [7]) is 10% (inactive); in test [5] (setting [8]) it was 78% (active); in test [5] (at 50.0 µM) it was 94.4% (active); in test [6] (setting [7]) it was 2% (inactive); in test [6] (setting [8]), 78% (active); in test [6] (at 50.0 µM), 95% (active).
`Nc1nc(CCl)cs1`: the growth inhibition in test [1] (setting [7]) is -2% (inactive); in test [1] (setting [8]), -5% (inactive); in test [1] (at 50.0 µM), -2.05% (inactive) and -11.7% (inactive); in test [2] (setting [7]), 0% (inactive); in test [2] (setting [8]) it was -2% (inactive); in test [2] (at 50.0 µM), -24.7% (inactive) and -9.55% (inactive). Also, the growth inhibition in test [3] (setting [7]) was 1% (inactive); in test [3] (setting [8]), -3% (inactive); in test [3] (at 50.0 µM), -17.6% (inactive) and -0.25% (inactive); in test [4] (setting [7]), -7% (inactive); in test [4] (setting [8]), -8% (inactive); in test [4] (at 50.0 µM) it was 75.8% (active) and -22.8% (inactive). For the same compound, the growth inhibition in test [5] (setting [7]) was -4% (inactive); in test [5] (setting [8]), -7% (inactive); in test [5] (at 50.0 µM) it was 52.4% (inactive) and 4.7% (inactive); in test [6] (setting [7]), -2% (inactive); in test [6] (setting [8]) it was -6% (inactive); in test [6] (at 50.0 µM), 17.8% (inactive) and -17% (inactive).
For the compound `CC(C)c1c(O)c(O)c2c(c1O)C(=O)C(O)=C1C(C)(C)CCC[C@@]12C`, the growth inhibition in test [1] (setting [7]) was 48% (inactive); in test [1] (setting [8]), 95% (active); in test [1] (at 50.0 µM), 86.8% (active); in test [2] (setting [7]), 72% (active); in test [2] (setting [8]), 96% (active); in test [2] (at 50.0 µM) it was 88.8% (active). Besides, the growth inhibition is 79% (active) in test [3] (setting [7]); 95% (active) in test [3] (setting [8]); 88.6% (active) in test [3] (at 50.0 µM); 64% (inactive) in test [4] (setting [7]); 96% (active) in test [4] (setting [8]); 85.8% (active) in test [4] (at 50.0 µM). The growth inhibition in test [5] (setting [7]) is 84% (active); in test [5] (setting [8]), 95% (active); in test [5] (at 50.0 µM), 84.9% (active); in test [6] (setting [7]), 86% (active); in test [6] (setting [8]) it was 89% (active); in test [6] (at 50.0 µM) it was 80.4% (active).
Turning to `Cc1ccc(P(=O)(c2ccc(C)cc2)c2ccc(C)cc2)cc1.Cc1ccc(P(=O)(c2ccc(C)cc2)c2ccc(C)cc2)cc1.[Cl][Sn]([Cl])([Cl])[Cl]`, the growth inhibition in test [1] (setting [7]) is 4% (inactive); in test [1] (setting [8]), 1% (inactive); in test [1] (at 50.0 µM), -9.9% (inactive); in test [2] (setting [7]) it was 0% (inactive); in test [2] (setting [8]), 1% (inactive); in test [2] (at 50.0 µM), 0.85% (inactive). The growth inhibition in test [3] (setting [7]) is 2% (inactive); in test [3] (setting [8]), 6% (inactive); in test [3] (at 50.0 µM), 42.6% (inactive); in test [4] (setting [7]), 4% (inactive); in test [4] (setting [8]), 8% (inactive); in test [4] (at 50.0 µM), 4.1% (inactive). Besides, the growth inhibition in test [5] (setting [7]) was 13% (inactive); in test [5] (setting [8]), 72% (active); in test [5] (at 50.0 µM), 76.2% (active); in test [6] (setting [7]), 3% (inactive); in test [6] (setting [8]), 1% (inactive); in test [6] (at 50.0 µM), 38% (inactive).
